Holding throughout (test): DAPPL (digital affinity profiling via proximity ligation, sequencing); 10 mM Tris-HCl pH 7.5, 50 mM NaCl, 1 mM DTT, 4% glycerol, room temperature, 30 min; GST-TFs on glutathione beads, 16-mer random dsDNA library, 0.1% formaldehyde crosslink after washing; high values mean tight binding
Holding throughout (conditions): protein: recombinant; tags: N-terminal GST; dsDNA, one strand shown

The target of one experiment is T1, ERF (Homo sapiens, UniProt P50548 1-548).
T1 sequence: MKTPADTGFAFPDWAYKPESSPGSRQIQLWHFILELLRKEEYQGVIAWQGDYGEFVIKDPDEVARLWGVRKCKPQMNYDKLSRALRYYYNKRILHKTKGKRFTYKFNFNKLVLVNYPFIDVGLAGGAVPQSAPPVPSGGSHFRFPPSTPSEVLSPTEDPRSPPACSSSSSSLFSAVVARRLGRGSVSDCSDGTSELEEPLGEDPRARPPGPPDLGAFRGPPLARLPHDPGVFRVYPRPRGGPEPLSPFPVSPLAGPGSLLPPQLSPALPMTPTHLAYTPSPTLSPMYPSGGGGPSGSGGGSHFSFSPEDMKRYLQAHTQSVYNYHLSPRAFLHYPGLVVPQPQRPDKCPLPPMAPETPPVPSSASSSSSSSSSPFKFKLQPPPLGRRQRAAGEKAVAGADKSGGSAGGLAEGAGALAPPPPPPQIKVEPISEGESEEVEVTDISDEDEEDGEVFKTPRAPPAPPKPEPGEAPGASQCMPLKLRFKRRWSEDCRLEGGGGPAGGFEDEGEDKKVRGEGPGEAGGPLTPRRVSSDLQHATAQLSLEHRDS
The essentials:
(§1)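 The binding signal reported is, for every hexamer, its read frequency for a factor over its read frequency for the tag-only sample. Reads came from pools of yeast-expressed, GST-fused human transcription factors on glutathione beads, barcoded with DNA and mixed with that sample, which were incubated with 200 nmole of a random double-stranded 16-mer DNA library in Tris/NaCl/DTT/glycerol buffer at room temperature for 30 min. After washing, the pools were crosslinked with 0.1% formaldehyde, proximity-ligated with BsaI/T4 ligase for 1 h at 37 °C, PCR-amplified and sequenced on an Illumina NextSeq500.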

The target in another experiment is T2, ETV3L (Homo sapiens, UniProt Q6ZN32 1-361).
T2 sequence: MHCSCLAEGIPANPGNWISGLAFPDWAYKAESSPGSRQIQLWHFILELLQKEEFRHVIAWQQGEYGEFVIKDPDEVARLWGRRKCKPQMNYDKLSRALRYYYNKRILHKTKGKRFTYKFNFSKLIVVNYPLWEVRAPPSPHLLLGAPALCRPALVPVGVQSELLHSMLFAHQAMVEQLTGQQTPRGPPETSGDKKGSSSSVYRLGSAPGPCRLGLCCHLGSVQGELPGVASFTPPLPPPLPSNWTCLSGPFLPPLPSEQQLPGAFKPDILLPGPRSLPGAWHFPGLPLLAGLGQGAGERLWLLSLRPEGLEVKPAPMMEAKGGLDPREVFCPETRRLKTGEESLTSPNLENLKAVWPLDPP
The essentials:
as §1

Another experiment deals with T3, ETS2 (Homo sapiens, UniProt P15036 1-469).
T3 sequence: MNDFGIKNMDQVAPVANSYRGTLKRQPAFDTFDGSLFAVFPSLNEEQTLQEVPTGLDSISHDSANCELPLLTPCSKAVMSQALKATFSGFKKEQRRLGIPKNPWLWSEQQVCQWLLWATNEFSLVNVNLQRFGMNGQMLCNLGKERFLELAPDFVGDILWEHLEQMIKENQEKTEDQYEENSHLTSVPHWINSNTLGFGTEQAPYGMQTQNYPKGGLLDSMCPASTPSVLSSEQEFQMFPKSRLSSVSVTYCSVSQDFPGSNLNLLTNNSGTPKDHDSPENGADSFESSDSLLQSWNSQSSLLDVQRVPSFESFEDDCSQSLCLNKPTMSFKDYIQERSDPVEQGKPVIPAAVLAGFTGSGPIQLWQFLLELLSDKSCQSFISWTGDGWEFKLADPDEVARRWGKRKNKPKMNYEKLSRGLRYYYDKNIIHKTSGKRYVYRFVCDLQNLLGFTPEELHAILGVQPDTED
Summed up: as §1

Another experiment deals with T4, SPDEF (Homo sapiens, UniProt O95238 1-335).
T4 sequence: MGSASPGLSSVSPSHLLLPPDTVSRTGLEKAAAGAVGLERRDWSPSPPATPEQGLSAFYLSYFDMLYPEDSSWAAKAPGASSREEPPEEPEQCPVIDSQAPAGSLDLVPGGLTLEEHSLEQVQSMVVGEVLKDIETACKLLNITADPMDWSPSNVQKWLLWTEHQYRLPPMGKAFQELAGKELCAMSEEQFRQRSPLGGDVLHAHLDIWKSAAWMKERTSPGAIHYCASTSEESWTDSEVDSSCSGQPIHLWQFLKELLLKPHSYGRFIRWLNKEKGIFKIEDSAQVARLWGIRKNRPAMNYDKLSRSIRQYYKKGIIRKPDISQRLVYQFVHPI
The essentials: as §1

In another experiment the target is T5, ETV7 (Homo sapiens, UniProt Q9Y603 1-341).
T5 sequence: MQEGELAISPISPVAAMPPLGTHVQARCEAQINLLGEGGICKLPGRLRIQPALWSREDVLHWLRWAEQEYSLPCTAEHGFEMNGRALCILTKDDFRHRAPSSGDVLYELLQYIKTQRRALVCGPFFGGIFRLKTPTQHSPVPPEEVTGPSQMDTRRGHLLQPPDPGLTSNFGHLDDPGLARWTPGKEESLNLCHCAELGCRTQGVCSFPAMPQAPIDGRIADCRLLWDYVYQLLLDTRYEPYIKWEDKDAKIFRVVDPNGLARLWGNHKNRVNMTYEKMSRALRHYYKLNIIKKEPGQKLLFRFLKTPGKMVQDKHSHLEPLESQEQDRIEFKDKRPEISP
The essentials: as §1

The next experiment deals with T6, ELF5 (Homo sapiens, UniProt Q9UKW6-2 1-255).
T6 sequence: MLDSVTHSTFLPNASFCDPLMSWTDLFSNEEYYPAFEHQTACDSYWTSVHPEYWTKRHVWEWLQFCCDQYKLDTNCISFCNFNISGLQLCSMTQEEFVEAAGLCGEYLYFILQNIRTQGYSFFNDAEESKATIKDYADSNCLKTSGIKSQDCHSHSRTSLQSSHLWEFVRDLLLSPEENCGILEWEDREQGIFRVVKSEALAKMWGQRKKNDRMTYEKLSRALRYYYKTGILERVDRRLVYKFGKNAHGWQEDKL
Summed up:
as §1

A further experiment addresses T7, ETV3 (Homo sapiens, UniProt P41162-2 1-143).
T7 sequence: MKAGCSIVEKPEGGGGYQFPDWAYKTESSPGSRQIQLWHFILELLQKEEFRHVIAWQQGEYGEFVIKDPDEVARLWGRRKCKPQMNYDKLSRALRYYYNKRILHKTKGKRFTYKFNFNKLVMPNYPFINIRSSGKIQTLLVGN
Summed up:
as §1

The target in another experiment is ETV6 (Homo sapiens, UniProt P41212 1-452). The essentials:
as §1

ETV6, sequence (P41212 whole entry): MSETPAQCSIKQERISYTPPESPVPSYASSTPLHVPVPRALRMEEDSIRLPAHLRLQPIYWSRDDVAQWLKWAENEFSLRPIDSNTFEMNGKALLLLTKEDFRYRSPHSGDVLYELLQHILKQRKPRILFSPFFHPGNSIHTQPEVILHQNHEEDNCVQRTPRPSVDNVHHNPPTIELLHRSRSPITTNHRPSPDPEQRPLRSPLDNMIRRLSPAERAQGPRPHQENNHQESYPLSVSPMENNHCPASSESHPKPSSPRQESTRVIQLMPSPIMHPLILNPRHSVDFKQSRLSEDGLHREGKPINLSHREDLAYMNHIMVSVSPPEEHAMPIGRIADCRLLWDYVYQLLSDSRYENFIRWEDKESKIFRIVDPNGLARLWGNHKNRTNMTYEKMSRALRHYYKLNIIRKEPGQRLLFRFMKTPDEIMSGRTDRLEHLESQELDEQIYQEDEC

As for TCTTAC, the binding signal in the experiment with ERF was 1.29 fold enrichment (6-mer frequency, TF over GST control); with ETV3L, 1.3 fold enrichment (6-mer frequency, TF over GST control); with ETS2 it was 1.21 fold enrichment (6-mer frequency, TF over GST control); with SPDEF, 1.36 fold enrichment (6-mer frequency, TF over GST control); with ETV7, 1.31 fold enrichment (6-mer frequency, TF over GST control); with ELF5 it was 1.24 fold enrichment (6-mer frequency, TF over GST control). In addition, the binding signal in the experiment with ETV3 was 1.27 fold enrichment (6-mer frequency, TF over GST control); with ETV6, 1.33 fold enrichment (6-mer frequency, TF over GST control).
Take ACTCCG: the binding signal was 1.37 fold enrichment (6-mer frequency, TF over GST control) with ERF; 1.52 fold enrichment (6-mer frequency, TF over GST control) in the experiment with ETV3L; 1.46 fold enrichment (6-mer frequency, TF over GST control) with ETS2; 1.59 fold enrichment (6-mer frequency, TF over GST control) with SPDEF; 1.4 fold enrichment (6-mer frequency, TF over GST control) with ETV7; 1.32 fold enrichment (6-mer frequency, TF over GST control) with ELF5. For the same sequence, the binding signal was 1.51 fold enrichment (6-mer frequency, TF over GST control) with ETV3 and 1.47 fold enrichment (6-mer frequency, TF over GST control) with ETV6.
TCTTTA: the binding signal was 1.1 fold enrichment (6-mer frequency, TF over GST control) in the experiment with ERF; 1.4 fold enrichment (6-mer frequency, TF over GST control) with ETV3L; 1.2 fold enrichment (6-mer frequency, TF over GST control) with ETS2; 1.2 fold enrichment (6-mer frequency, TF over GST control) with SPDEF; 1.25 fold enrichment (6-mer frequency, TF over GST control) with ETV7; 1.19 fold enrichment (6-mer frequency, TF over GST control) with ELF5. In addition, the binding signal in the experiment with ETV3 was 1.25 fold enrichment (6-mer frequency, TF over GST control); in the experiment with ETV6, 1.22 fold enrichment (6-mer frequency, TF over GST control).
As to AGATCC, the binding signal was 1.08 fold enrichment (6-mer frequency, TF over GST control) in the experiment with ERF; 1.13 fold enrichment (6-mer frequency, TF over GST control) with ETV3L; 1.2 fold enrichment (6-mer frequency, TF over GST control) with ETS2; 2.08 fold enrichment (6-mer frequency, TF over GST control) with SPDEF; 1.03 fold enrichment (6-mer frequency, TF over GST control) in the experiment with ETV7; 1.22 fold enrichment (6-mer frequency, TF over GST control) with ELF5. Further, the binding signal with ETV3 is 1.21 fold enrichment (6-mer frequency, TF over GST control); with ETV6, 1.1 fold enrichment (6-mer frequency, TF over GST control).
On to TTTCAC, for which the binding signal with ERF was 1.44 fold enrichment (6-mer frequency, TF over GST control); with ETV3L, 1.36 fold enrichment (6-mer frequency, TF over GST control); with ETS2, 1.32 fold enrichment (6-mer frequency, TF over GST control); in the experiment with SPDEF, 1.33 fold enrichment (6-mer frequency, TF over GST control); in the experiment with ETV7, 1.4 fold enrichment (6-mer frequency, TF over GST control); in the experiment with ELF5, 1.42 fold enrichment (6-mer frequency, TF over GST control). The binding signal is 1.32 fold enrichment (6-mer frequency, TF over GST control) with ETV3 and 1.3 fold enrichment (6-mer frequency, TF over GST control) with ETV6.
For CTACGA, the binding signal is 1.23 fold enrichment (6-mer frequency, TF over GST control) in the experiment with ERF; 1.24 fold enrichment (6-mer frequency, TF over GST control) in the experiment with ETV3L; 1.25 fold enrichment (6-mer frequency, TF over GST control) with ETS2; 1.17 fold enrichment (6-mer frequency, TF over GST control) in the experiment with SPDEF; 1.26 fold enrichment (6-mer frequency, TF over GST control) in the experiment with ETV7; 1.19 fold enrichment (6-mer frequency, TF over GST control) in the experiment with ELF5. Also, the binding signal with ETV3 was 1.15 fold enrichment (6-mer frequency, TF over GST control); with ETV6 it was 1.16 fold enrichment (6-mer frequency, TF over GST control).
As for CTTCGG, the binding signal with ERF was 1.68 fold enrichment (6-mer frequency, TF over GST control); with ETV3L, 1.42 fold enrichment (6-mer frequency, TF over GST control); with ETS2, 1.48 fold enrichment (6-mer frequency, TF over GST control); with SPDEF it was 1.36 fold enrichment (6-mer frequency, TF over GST control); with ETV7 it was 1.39 fold enrichment (6-mer frequency, TF over GST control); with ELF5 it was 1.41 fold enrichment (6-mer frequency, TF over GST control). Further, the binding signal with ETV3 is 1.55 fold enrichment (6-mer frequency, TF over GST control); with ETV6 it was 1.27 fold enrichment (6-mer frequency, TF over GST control).

(Values after article PMC7862700, “An all-to-all approach to the identification of sequence-specific readers for epigenetic DNA modifications on cytosine”.)
